Pol eta inh-1 – inhibitors of human DNA polymerase eta; Potency, µM (series often up to 114 µM), most hits filed as inhibitors; hit rate 1.2% among 390,000; recombinant Pol eta, fluorescent DNA replication assay; Q9Y253
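Pol eta at 10 nM preincubated with compounds 15 min at room temperature; reaction started with fluorescent substrate (50 nM final) and read kinetically at 0 and 10 min.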
PI5P4Ka inh – inhibitors of human PI5P4K alpha. P48426. PI5P4Kalpha enzyme, ADP-Glo luminescence, 60 min; stronger effect = lower value. max response, %. hit rate 1.2% among 330,000; active means max response of -50% or lower; inconclusive means between -30% and -50%; inactive means -30% or higher; further: value at the top dose of about 77 µM
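qHTS, 1536-well: enzyme/substrate mix, compound by pin tool, 5 microM ATP final; RT 60 min; ADP-Glo reagents 1 (45 min) then 2 (30 min); luminescence.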
ALOX12 inh – blocks human arachidonate 12S-lipoxygenase | hit rate 1.1% among 580,000 | purified 12hLO, xylenol orange hydroperoxide absorbance | Potency, µM (series often up to 108 µM), usual class: inhibitors | P18054
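Hydroperoxide product was detected by ferrous iron/xylenol orange as the 573 to 405 nm absorbance ratio. Arachidonic acid at 40 uM (final) was turned over for 30 min at room temperature by 150 nM human 12hLO, pH 7.0 Hepes buffer, after 15 min compound preincubation.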
Pol kappa inh-1 – inhibitors of human DNA polymerase kappa; Q9UBT6; Potency, µM (doses to about 107 µM), usual class: inhibitors; AID 588579; hit rate 0.53% among 400,000; purified Pol kappa, fluorescent DNA synthesis assay, 10 min
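10 nM Pol kappa was preincubated with compounds for 15 min at room temperature. Reaction started with 50 nM (final) substrate. Fluorescence read kinetically at 0 and 10 min.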
Pol iota inh – inhibitors of human DNA polymerase iota; Pol iota fluorescent replication assay, 10 min; Potency, µM (series often up to 115 µM), usual class: inhibitors; hit rate 1% among 390,000; AID 588590
Target sequence (Q9UNA4 whole entry, looked up): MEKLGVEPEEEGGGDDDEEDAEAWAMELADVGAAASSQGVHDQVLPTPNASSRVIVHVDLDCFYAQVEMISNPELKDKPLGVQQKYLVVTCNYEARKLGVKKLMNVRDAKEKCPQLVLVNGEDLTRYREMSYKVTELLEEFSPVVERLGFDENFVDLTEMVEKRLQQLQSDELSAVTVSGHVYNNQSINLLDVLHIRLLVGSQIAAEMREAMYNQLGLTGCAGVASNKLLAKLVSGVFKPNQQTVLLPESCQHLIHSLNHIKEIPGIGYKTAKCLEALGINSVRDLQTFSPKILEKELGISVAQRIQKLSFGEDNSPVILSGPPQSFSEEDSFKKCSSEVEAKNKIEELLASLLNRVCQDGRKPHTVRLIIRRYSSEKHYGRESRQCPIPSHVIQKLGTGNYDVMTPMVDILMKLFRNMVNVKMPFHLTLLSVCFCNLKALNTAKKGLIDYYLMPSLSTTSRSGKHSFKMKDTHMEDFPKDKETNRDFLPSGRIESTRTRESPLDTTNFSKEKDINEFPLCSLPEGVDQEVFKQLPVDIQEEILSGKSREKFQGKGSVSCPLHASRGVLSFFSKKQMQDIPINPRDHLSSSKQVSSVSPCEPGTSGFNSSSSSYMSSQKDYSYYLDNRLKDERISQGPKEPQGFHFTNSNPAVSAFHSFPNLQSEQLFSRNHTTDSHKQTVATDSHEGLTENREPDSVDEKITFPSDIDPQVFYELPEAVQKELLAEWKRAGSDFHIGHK
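Fluorescent replication assay read twice, at 0 min and 10 min after adding 50 nM (final) substrate. Enzyme (10 nM) and compounds were first incubated 15 min at room temperature; enzyme-free buffer wells were negative controls.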
Pol beta inh – inhibitors of human DNA polymerase beta; P06746; Pol beta primer extension/strand displacement, fluorescence kinetic; Potency, µM (doses to about 114 µM), usual class: inhibitors; hit rate 1.3% among 340,000
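Human Pol beta at 10 nM; strand-displacement substrate 50 nM final. Compound exposure 15 min at room temperature before start, reaction 10 min at room temperature.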
GALK confirm – confirmation of human galactokinase (GALK) inhibitors | shares compounds with Pol eta inh-1 | purified GALK, Kinase-Glo ATP depletion luminescence | Potency, µM (top dose mostly 115 µM), usual class: inhibitors | hit rate 70% among 150 | AID 2015
Redox cycling – generates H2O2 by redox cycling, flagging GALK artifacts. shares compounds with Pol eta inh-1. Phenol red-HRP H2O2 redox cycling, absorbance 600 nm. Potency, µM (highest dose often 115 µM), most hits filed as inhibitors. hit rate 40% among 150. AID 2035
HEK293 tox – HEK-293 cytotoxicity, GALK inhibitor secondary; shares compounds with Pol eta inh-1; hit rate 10% among 170; Potency, µM (doses to about 46.1 µM), actives largely listed as inhibitors; HEK-293 viability, ATP luminescence (CellTiter-Glo), 24/48 h
Pol kappa inh-2 – Pol kappa (human) inhibition, cherry-pick confirmation | purified Pol-kappa, fluorescent strand-displacement substrate | Potency, µM, hits mostly inhibitors | AID 720501 | shares compounds with Pol eta inh-1 | hit rate 76% among 920
Pol eta inh-2 – confirmation of human DNA polymerase eta inhibitors; Pol eta primer extension, TAMRA/BHQ fluorescence, 10 min; shares compounds with Pol eta inh-1; hit rate 64% among 2,600; AID 720502; Potency, µM, usual class: inhibitors
A number is an active result; n = inactive; u = inconclusive; x = not tested or not shown; [ ] = dose if it differs, or a comment. A selection: hits, their analogues and other compounds. The true share with any hit is near 2.9%. Unless noted, the call rests on the fitted dose curve; in most records, active means well fitted curve in the direction sought with a large enough effect; inconclusive means small, poorly fitted or top-dose-only effect, or another doubt; inactive means no such curve, though single readings can be large; an effect the other way counts as inactive or inconclusive.

SMILES	Pol eta inh-1	PI5P4Ka inh	ALOX12 inh	Pol kappa inh-1	Pol iota inh	Pol beta inh	Pol eta inh-2	others
COc1ccc(C2NC(=O)C(C#N)=C(S)N2c2ccc(C)cc2)cc1OC (centres undefined)	n	n	u	n	u	n	x
O=C(OCC(=O)N1CCCC1=O)c1nc(Cl)c(Cl)c(Cl)c1Cl	56µM	n	x	u	u	u	u
CCOc1cc(/C=C2/C(=N)N3C(=NC2=O)SN=C3S(C)(=O)=O)ccc1OS(=O)(=O)c1ccccc1	79µM	-63	x	n	u	u	x	GALK confirm=33µM;Redox cycling=n;HEK293 tox=n
O=C(NCC1CCCN(C(=O)c2ccc3[nH]ccc3c2)C1)c1ccc(-c2ccccc2)cc1 (centres undefined)	x	x	n	x	x	x	x
CC1=NN(c2ccc(C)cc2)C(=O)/C1=C/c1ccc(-c2cc([N+](=O)[O-])ccc2O)o1	20µM	-94	20µM	79µM	20µM	7.1µM	u	Pol kappa inh-2=17
Cc1ccccc1-c1nc2c3c(ncn2n1)Oc1cc(O)ccc1C3c1ccccc1 (centres undefined)	x	x	n	x	x	x	x
O=S(=O)(c1ccccc1)c1cnc2cc3c(cc2c1N1CCN(Cc2ccccc2)CC1)OCCO3	x	x	n	x	x	x	x
Cc1ccc(N=Nc2ccc3ccccc3c2O)cc1	n	n	n	n	n	n	x
O=C(O)CCc1ccc(-c2cccs2)n1CCC(=O)O	10µM	n	u	u	u	22µM	u
CCc1ccc(NC(=O)CSc2nc3c(c(=O)n2CCc2ccccc2)SCC3)cc1	x	x	n	x	x	x	x
COc1ccnc(N2CCN(CC3(O)CNCCOC3)CC2)n1 (centres undefined)	x	x	n	x	x	x	x
N=C1/C(=C\c2coc3ccccc3c2=O)C(=O)N=C2SC(c3ccncc3)=NN12	2.8µM	-74	u	7.9µM	u	u	x	GALK confirm=21µM;Redox cycling=n;HEK293 tox=n
N#Cc1ccccc1OCC(=O)NC(=O)NCc1ccco1	40µM	u	n	n	u	n	u
Cc1cccc(Nc2ccccc2C(=O)OCC(=O)NCc2ccco2)c1C	79µM	x	u	n	u	n	u
Cc1ccc2nc(Nc3nc(CSc4ccc(Cl)cc4)cc(=O)[nH]3)nc(C)c2c1	x	x	n	x	x	x	x
O=C(CSc1nc(-c2ccccc2)nc2ccc(F)cc12)Nc1cccc(C(=O)O)c1	79µM	-50	n	n	u	u	x	Pol kappa inh-2=u
COc1ccccc1-c1nc(C(=O)NCc2ccc(F)cc2)n2ccncc12	x	x	n[6.33 µM]	x	x	x	x
CC(NC(=O)Cc1c[nH]c2ccccc12)c1ccco1 (centres undefined)	x	x	n	x	x	x	x
O=C(O)C1Cc2ccccc2CN1C(=O)COc1ccc(Cl)cc1Cl (centres undefined)	25µM	n	u	n	n	u	u
Cc1c(Cl)cnc(NC(=O)COC(=O)c2ccc([N+](=O)[O-])s2)c1Cl	18µM	-79	u	n	25µM	28µM	85
CC(C)c1ccc(NC(=O)C2CC(=O)NC(N3CCN(c4ccccc4)CC3)=N2)cc1 (centres undefined)	x	x	n	x	x	x	x
O=C(Nc1nnc(-c2ccccc2F)s1)C1CCCO1 (centres undefined)	14µM	u	n	u	50µM	32µM	u
CCn1c(-n2nc(C)cc2C)nc2c1c(=O)n(Cc1ccccc1F)c(=O)n2C	x	x	n	x	x	x	x
Cc1ccc(C(=O)Nc2nnc(-c3ccco3)o2)cc1C	n	n	n	n	n	n	x
CC(C)c1ccc(OCc2ccc(C(=O)O)o2)cc1	22µM	n	n	n	u	10µM	u	Pol kappa inh-2=42
SMILES	Pol eta inh-1	PI5P4Ka inh	ALOX12 inh	Pol kappa inh-1	Pol iota inh	Pol beta inh	Pol eta inh-2	others
Cc1c(Cl)c(C(F)F)nn1CC(=O)NC1C(=O)N2C(C(=O)O)=C(CSc3nnnn3C)CSC12 (centres undefined)	20µM	n	n	u	u	22µM	76
CC(=O)c1ccc(NC(=S)Nc2cccc3cnccc23)cc1	n	n	u	n	n	u	x	GALK confirm=u;Redox cycling=11µM;HEK293 tox=n
N#Cc1c(-c2ccc(Cl)c([N+](=O)[O-])c2)no[n+]1[O-]	x	x	x	x	x	x	76
COc1cc2cc3c(N)c(C(=O)Nc4sc(C)c(C)c4C#N)sc3nc2cc1OC	28µM	x	n	32µM	7.9µM	7.9µM	30
O=C(O)CSCc1ccccc1Cl	x	x	n	x	x	x	x
O=C(CSc1nc(=O)n(Cc2ccncc2)c2c1CCC2)Nc1cccc(Cl)c1	x	x	n	x	x	x	x
CC(=O)NS(=O)(=O)c1ccc(NC(=O)c2cc(-c3ccc(C)c(C)c3)nc3ccccc23)cc1	22µM	u	n	n	n	25µM	76
COc1ccc(CN(Cc2ccco2)C(=O)c2cc3cc(OC)c(OC)cc3[nH]2)cc1	x	x	n	x	x	x	x
Cn1c(=O)c2c(ncn2CC(=O)NCCc2ccc(F)cc2)n(C)c1=O	x	x	n	x	x	x	x
COc1cc2ccccc2cc1C(=O)NC(=S)Nc1ccc(C(=O)O)cc1	50µM	n	n	n	n	n	u
Cc1c(CCC(=O)NCCCCCC(=O)O)c(=O)oc2cc3occ(-c4ccccc4)c3cc12	22µM	n	n	u	45µM	u	54	Pol kappa inh-2=u
COc1cc(CC(=O)OCC(=O)NCc2ccco2)cc(OC)c1OC	50µM	n	n	n	u	x	u
CC(=O)Nc1cccc(C(=O)N2CCCC(n3cc(-c4nc(C5CC5)no4)nn3)C2)c1 (centres undefined)	x	x	n	x	x	x	x
O=C1OC(C(=O)O)Cc2ccccc21 (centres undefined)	n	x	n	n	n	n	x	GALK confirm=n;Redox cycling=n;HEK293 tox=n
COc1cc2ccccc2cc1C(=O)NC(=S)Nc1cccc(C(=O)O)c1	45µM	n	u	n	u	28µM	u
CC1CCc2sc(C(=O)NC3CCCCC3)cc2C1 (centres undefined)	n	n	n	n	n	x	x
O=C1CSC(=S)N1N=Cc1ccc(Cl)s1	u	-55	u	u	14µM	x	54	Pol kappa inh-2=17
CC[C@H](C)/C=C(C)/C=C/C1=CC2=CC(=O)[C@]3(C)OC(=O)[C@@H](C(C)=O)[C@@H]3C2=CO1	25µM	-60	u	79µM	22µM	35µM	u
